Screening results (PubChem BioAssay)
TDP1 cell CPT: DT40-hTDP1 cell growth loss with CPT | chicken DT40 Tdp1-/-;hTDP1 cells + 20 nM CPT, ATP luminescence, 48 h | Potency, µM (highest dose often 46.2 µM), inactives show top-dose activity change, negative = growth inhibition, hits mostly inhibitors | hit rate 12% among 420,000 | AID 686979; also: potency is read from the fitted curve at half-maximal effect; % is scaled to controls: 0 for no effect and ±100 for the full control effect; nearly all actives have a fitted effect of over 55% in size
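Chicken DT40 Tdp1-/- cells stably complemented with human TDP1 were seeded at 400 cells/well in medium containing 20 nM camptothecin, exposed to pin-transferred compounds, and grown at 37 °C for at least 48 hr. Viability was read as ATP luminescence.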
MCF10A rereplic: DNA re-replication induction in MCF 10a cells; MCF 10A DNA re-replication, Hoechst nuclear intensity, 48 h; Potency, µM (top dose mostly 46.1 µM), for inactives: top-dose activity, positive = re-replication, usual class: activators; hit rate 2.9% among 350,000; AID 624296; also: potency is read from the fitted curve at half-maximal effect; % of control where 0% means no effect; nearly all actives have a fitted effect of over 50% in size
Chronic BCR inh: inhibitors of chronic active B-cell receptor signaling | Potency, µM (series often up to 46.1 µM), without a hit: top-dose activity change, negative = inhibition, actives largely listed as inhibitors | AID 493014 | ABC-DLBCL IkBa-CBG/CBR reporter, luminescence ratio, 4 h | hit rate 0.05% among 340,000; active = well fitted inhibition curve with a large enough effect in the signal ratio, with a control signal flat, not every such curve was filed as active; inconclusive = small, poorly fitted or top-dose-only effect, or effect the other way, or a change in a side signal; the % refers to the signal ratio;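 also: potency is read from the fitted curve at half-maximal effect; plate controls were basal doxycycline-induced cells for no effect and cells given 10 µM MG132 for full effect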
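TMD8 ABC-DLBCL cells carrying doxycycline-inducible green luciferase fused to IkappaBalpha plus unfused red luciferase were exposed to compounds (up to 46 uM) for 4 hrs at 37C. Activity came from the overlap-corrected green/red luminescence ratio.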
SW480 rereplic: induces DNA re-replication in SW480 colon adenocarcinoma cells; SW480 DNA re-replication, Hoechst DNA content imaging, 48 h; Potency, µM (doses to about 46.1 µM), without a hit: top-dose re-replication activation, actives largely listed as activators; hit rate 1.8% among 340,000; also: potency is read from the fitted curve at half-maximal effect; % of control where 0% means no effect; nearly all actives have a fitted effect of over 55% in size
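First, 250 cells per well were seeded. Next, compound or vehicle (23 nL) was pinned in, plates sat 48 hr at 37 C. Finally Hoechst was added for 40 min before fluorescence scanning.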
IL1B secr inh: inhibitors of inflammasome signaling (IL-1 beta secretion). THP-1 LPS/ATP IL-1B secretion, AlphaLISA, 16 h; active compounds read low. activity change, % at 57.5 µM. hit rate 4.7% among 360,000; in the data active = activity change below about -50%; inconclusive = mostly about -30% to -49%; also: % is scaled to controls: 0 for no effect and ±100 for the full control effect
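THP-1 cells pretreated 1 hr with compounds (up to 57.5 uM final), then stimulated with LPS (250 ng/mL final) plus ATP (1.25 mM final); secreted IL-1B measured by AlphaLISA after 16 hr, decreased signal indicating inhibition.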
DT40 TDP1 no CPT: qHTS for Inhibitors of human tyrosyl-DNA phosphodiesterase 1 (TDP1): qHTS in cells in absence of CPT; DT40 Tdp1-/- hTDP1 cells, no CPT, ATP luminescence, 48 h; Potency, µM (top dose mostly 46.2 µM), for inactives: top-dose activity change, negative = growth inhibition, usual class: inhibitors; hit rate 15% among 420,000; also: potency is read from the fitted curve at half-maximal effect; % is scaled to controls: 0 for no effect and ±100 for the full control effect; nearly all actives have a fitted effect of over 55% in size
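DT40 Tdp1-/-;hTDP1 cells, no CPT (DMSO vehicle only), 400 cells/well; compounds pin-transferred; ≥48 hr, 37 °C; CellTiter-Glo 30 min RT dark, luminescence read.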
An asterisk follows results filed as active; [ ] = remark or other dose. In the library only some 19% were active in any assay of this set; here they are far more common. Unless noted, calls follow the shape of the dose curve; as a rule, active = well fitted curve in the direction sought with a large enough effect; inconclusive = small, poorly fitted or top-dose-only effect, or another doubt; inactive = no such curve, though single readings can be large; an effect the other way counts as inactive or inconclusive.

Results for COC(=O)c1ccccc1NC(=O)CSc1nncn1C ?
TDP1 cell CPT: 19%; MCF10A rereplic: 13%; Chronic BCR inh: 0%; SW480 rereplic: 5%; IL1B secr inh: 3; DT40 TDP1 no CPT: 3%

How did COc1ccc(NC(=O)CSc2nnnn2-c2ccc(F)cc2)cc1 do in these assays?
TDP1 cell CPT: -11%; MCF10A rereplic: 2%; Chronic BCR inh: 1%; SW480 rereplic: -6%; IL1B secr inh: -7; DT40 TDP1 no CPT: inconclusive

What do the screens show for `CC(=O)c1sc(-c2ccccc2)cc1NS(=O)(=O)c1ccc(C)cc1`?
TDP1 cell CPT: inconclusive; MCF10A rereplic: 12µM*; Chronic BCR inh: -17%; SW480 rereplic: inconclusive; IL1B secr inh: 1; DT40 TDP1 no CPT: inconclusive

Results for CCCCCCc1ccc(N2C[C@H](CCCCC)[C@@H](CC(=O)NCc3ccc(OC)cc3)C2=O)cc1 ?
TDP1 cell CPT: inconclusive; MCF10A rereplic: -1%; Chronic BCR inh: -7%; SW480 rereplic: 8%; IL1B secr inh: -5; DT40 TDP1 no CPT: 13µM*

Results for O=C1[C@H](Cc2ccccc2)NC/C=C\C[C@@H](c2ccco2)N1Cc1ccccc1 ?
TDP1 cell CPT: inconclusive; DT40 TDP1 no CPT: 14µM*

Results for O=C1C2C(c3cccc(/C=C/c4ccccc4)c3)CC=CC2C(c2ccc(C(F)(F)F)cc2)N1Cc1ccccc1 (configuration not stated) ?
TDP1 cell CPT: 15µM*; MCF10A rereplic: -28%; Chronic BCR inh: 0%; SW480 rereplic: -9%[9.22 µM]; IL1B secr inh: 53; DT40 TDP1 no CPT: inconclusive

What do the screens show for `COc1ccc(/C=N/NC(=O)c2cccnc2)cc1CSc1ccccn1`?
TDP1 cell CPT: 6.5µM*; MCF10A rereplic: 13µM*; Chronic BCR inh: inconclusive; SW480 rereplic: 13µM*; IL1B secr inh: 60; DT40 TDP1 no CPT: 6.5µM*

How did O=C(c1ccc(CS(=O)c2ccccc2Cl)o1)N1CCN(c2ccccn2)CC1 (configuration not stated) do in these assays?
TDP1 cell CPT: 3.7µM*; MCF10A rereplic: 14%; Chronic BCR inh: -2%; SW480 rereplic: -2%; IL1B secr inh: -1; DT40 TDP1 no CPT: 2.1µM*

Results for O=C(CN1C(=O)S/C(=C\c2ccccc2F)C1=O)Nc1ccccc1O ?
TDP1 cell CPT: -21%; MCF10A rereplic: 8%; Chronic BCR inh: inconclusive; SW480 rereplic: -6%; IL1B secr inh: -13; DT40 TDP1 no CPT: -9%

How did CC(C)(C)CC(=O)Nc1ccc(Nc2ccccc2)cc1 do in these assays?
TDP1 cell CPT: -26%; MCF10A rereplic: inconclusive; Chronic BCR inh: 9%; SW480 rereplic: -2%; IL1B secr inh: -62*; DT40 TDP1 no CPT: -28%

Results for COc1ccc(F)c(CN2CCCC(CO)(Cc3cccc(Cl)c3)C2)c1 (configuration not stated) ?
TDP1 cell CPT: inconclusive; MCF10A rereplic: 16%; Chronic BCR inh: -2%; SW480 rereplic: 6%; IL1B secr inh: -7; DT40 TDP1 no CPT: inconclusive

Results for O=C(NNC(=O)C1CCN(Cc2ccc(Cl)c(Cl)c2)CC1)c1cccs1 ?
TDP1 cell CPT: -1%; MCF10A rereplic: 3%; Chronic BCR inh: 6%; SW480 rereplic: 0%; IL1B secr inh: 4; DT40 TDP1 no CPT: 16µM*

Results for Nc1nnc(/C=C/c2ccccc2)s1 ?
TDP1 cell CPT: 11%; MCF10A rereplic: 3%; Chronic BCR inh: inconclusive; SW480 rereplic: 0%; IL1B secr inh: -2; DT40 TDP1 no CPT: -4%

What do the screens show for `COc1ccc(C(=O)Cn2c(=N)n(C)c3ccccc32)cc1`?
TDP1 cell CPT: inconclusive; MCF10A rereplic: 3%; Chronic BCR inh: inconclusive; SW480 rereplic: -2%; IL1B secr inh: -56*; DT40 TDP1 no CPT: 21µM*

What do the screens show for `N#C/C(=C\c1ccc(Cl)cc1Cl)c1nc(-c2cccc(Cl)c2)cs1`?
TDP1 cell CPT: -8%; DT40 TDP1 no CPT: 15%

Results for Cc1cc(Cl)ccc1OCC(=O)N1CCC(c2nc3ccccc3o2)CC1 ?
TDP1 cell CPT: inconclusive; DT40 TDP1 no CPT: 16µM*

How did Cc1cc(=O)[nH]c2nc3ccccc3n12 do in these assays?
TDP1 cell CPT: -10%; IL1B secr inh: -2; DT40 TDP1 no CPT: -5%

What do the screens show for `CN(c1ccccc1)S(=O)(=O)c1cccc(C(=O)Nc2ccc3c(c2)CCC3)c1`?
TDP1 cell CPT: 5.2µM*; MCF10A rereplic: -21%; Chronic BCR inh: -3%; SW480 rereplic: inconclusive; IL1B secr inh: 0; DT40 TDP1 no CPT: 2.6µM*

Results for CCCCCCc1ccc(N2C[C@H](Cc3ccccc3)[C@@H](CC(=O)Nc3ccccc3)C2=O)cc1 ?
TDP1 cell CPT: inconclusive; MCF10A rereplic: -37%; Chronic BCR inh: 0%; SW480 rereplic: 12%; IL1B secr inh: -22; DT40 TDP1 no CPT: inconclusive

Results for Clc1ccc(C2Nc3cccc4cccc(c34)N2)cc1 ?
TDP1 cell CPT: inconclusive; MCF10A rereplic: -16%; Chronic BCR inh: 0%; SW480 rereplic: 0%; IL1B secr inh: -4; DT40 TDP1 no CPT: inconclusive

How did OCCN1CCN(c2nc(NCc3ccco3)c3ccccc3n2)CC1 do in these assays?
TDP1 cell CPT: -26%; MCF10A rereplic: inconclusive; Chronic BCR inh: -15%; SW480 rereplic: inconclusive; IL1B secr inh: -16; DT40 TDP1 no CPT: -14%

Results for COc1ccc(NC(=O)C2CCN(S(=O)(=O)c3c(C)noc3C)CC2)cc1Cl ?
TDP1 cell CPT: -9%; MCF10A rereplic: 1%; Chronic BCR inh: -4%; SW480 rereplic: 0%; IL1B secr inh: 4; DT40 TDP1 no CPT: -24%

What do the screens show for `COc1ccccc1C(C(=O)c1ccccc1)c1ccc2ccccc2c1` (configuration not stated)?
TDP1 cell CPT: inconclusive; IL1B secr inh: -71*; DT40 TDP1 no CPT: 16µM*

Results for O=C(NCc1ccco1)c1cnn2c1NC(c1ccc(Br)cc1)CC2C(F)(F)F (configuration not stated) ?
TDP1 cell CPT: 4.1µM*; MCF10A rereplic: inconclusive; Chronic BCR inh: -3%; SW480 rereplic: inconclusive; IL1B secr inh: -28; DT40 TDP1 no CPT: 4.1µM*

How did CCOc1ccccc1N(C)C(=O)CCS(=O)(=O)c1ccc2c(c1)NC(=O)CO2 do in these assays?
TDP1 cell CPT: -2%; MCF10A rereplic: -2%; Chronic BCR inh: 6%; SW480 rereplic: -1%; IL1B secr inh: 11; DT40 TDP1 no CPT: 27%
